Screens from PubChem.
Rows were chosen to be rich in hits. Some 4.7% of all compounds tested hit in one or more screens of this group.
3CLpro inhibitor – SARS-CoV 3CLpro protease inhibition | P0C6X7 | recombinant SARS-CoV 3CLpro, quenched FRET peptide cleavage | inhibition, % at 6 µM | 0.14% of 290,000 active | AID 1706; in the data active means inhibition above about 12%
GDH-TPI inh – counter-screen for M. tuberculosis FBA inhibitors: GDH-TPI coupled enzymes; GDH-TPI coupled enzyme counterscreen, NADH absorbance; inhibition, % at 4.8 µM; 1.2% of 360,000 active;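 further: 0% = DMSO wells and 100% = wells lacking the enzyme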
Mtb FBA inh – inhibitors of M. tuberculosis fructose-bisphosphate aldolase; P9WQA3; purified M. tuberculosis FBA, fluorescence read-out; inhibition, % at 1 µM; 2.3% of 360,000 active; AID 588726; in the data active means inhibition above about 27%;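 further: 0% = vehicle and 100% = reference inhibitor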
Target sequence (P9WQA3 whole entry, looked up): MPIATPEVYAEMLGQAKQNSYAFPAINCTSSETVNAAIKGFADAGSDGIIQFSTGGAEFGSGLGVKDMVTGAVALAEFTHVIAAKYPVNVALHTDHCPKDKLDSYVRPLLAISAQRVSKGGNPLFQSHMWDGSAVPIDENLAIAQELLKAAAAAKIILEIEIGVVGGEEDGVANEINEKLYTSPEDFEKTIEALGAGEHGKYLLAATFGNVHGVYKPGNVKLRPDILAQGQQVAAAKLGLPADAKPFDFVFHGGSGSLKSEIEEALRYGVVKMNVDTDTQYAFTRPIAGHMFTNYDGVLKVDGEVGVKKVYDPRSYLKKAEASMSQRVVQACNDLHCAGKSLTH
RecA splice inh – inhibitors of M. tuberculosis RecA intein splicing. cell-free RecA intein splicing, fluorescence. inhibition, % (concentration not given with the values). 0.75% of 290,000 active. AID 2221; in the data active means inhibition above about 30%;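 further: 0% = vehicle wells and 100% = reference inhibitor control wells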
VHR inh abs – inhibitors of human VHR1 phosphatase (DUSP3); recombinant VHR phosphatase, pNPP absorbance; 0.52% of 290,000 active; inhibition, % at 13.3 µM; AID 1654; in the data active means inhibition above about 50%
Target sequence (P51452 whole entry, looked up): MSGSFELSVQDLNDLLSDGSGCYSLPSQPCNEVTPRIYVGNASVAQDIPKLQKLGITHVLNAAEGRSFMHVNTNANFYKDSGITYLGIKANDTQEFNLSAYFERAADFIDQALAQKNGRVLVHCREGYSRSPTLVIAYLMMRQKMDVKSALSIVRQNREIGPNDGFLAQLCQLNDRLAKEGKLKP
CCHF vOTU inh – CCHFV vOTU protease inhibition. 0.55% of 370,000 active. inhibition, % at 11.5 µM. Pep-AMC fluorescence; further: 0% = vehicle wells with enzyme and 100% = no enzyme wells
An asterisk follows results filed as active; · = not tested or not shown; + = active, no number. Unless noted, no stated cut-off is given here; in the data, active means inhibition above about 30%; inactive means the rest.

SMILES	3CLpro inhibitor	GDH-TPI inh	Mtb FBA inh	RecA splice inh	VHR inh abs	CCHF vOTU inh
CC(C)(C)OC(=O)NCc1cc2c(cc1/C=C/S(=O)(=O)NC1CCCC1)OCO2	·	·	·	·	·	4
CN1C(=O)NC(=O)C1c1ccccc1 (stereo unspecified)	·	-5	-1	·	·	7
O=C1NC(=O)/C(=C/c2cccc3ccccc23)S1	-1	37*	0	6	38	0
Nc1ccc(-c2nc3c(Cl)c(N)ccc3[nH]2)cc1	1	38*	+	-2	0	-286
NC1CCN(c2c(F)cc3c(=O)c(C(=O)O)cn(C4CC4)c3c2Cl)C1 (stereo unspecified)	-4	34*	3	0	24	7
CCN(CC)C(=O)[C@H]1C[C@H](CC(=O)NCc2ccco2)C(=O)N2CCc3c([nH]c4cc(-c5ccco5)ccc34)[C@]12C	·	-5	27	·	·	-19
Cc1cc(C)c(CN2CCN(C(=O)Cn3cc(C)c(=O)[nH]c3=O)CC2)c(C)c1	·	·	·	·	·	-5
Cc1c(OCC(=O)N2CCC(C(=O)O)CC2)ccc2c3c(c(=O)oc12)CCC3	-1	25	15	5	4	-11
c1ccc(-c2nc(Sc3ncnc4c3cnn4-c3ccccc3)n[nH]2)cc1	0	·	·	32*	4	·
COc1ccc(CCN2CC(C(=O)N(C)Cc3ccccc3OC)CCC2=O)cc1 (stereo unspecified)	-6	-3	0	1	53*	-20
COc1ccc(C(=O)C2(C(=O)NCc3ccccc3)CC(c3ccccn3)=NO2)cc1 (stereo unspecified)	·	·	·	·	·	-7
O=C(Nc1nccs1)c1ccc(-c2cccc([N+](=O)[O-])c2)o1	-1	9	1	2	-24	-1
O=C(COC(=O)c1cccnc1)Nc1ccccc1	-2	-3	-1	0	57*	3
C/C(=N\OC(=O)c1ccc(Br)cc1)c1ccccn1	-1	31*	9	3	11	6
COc1ccc(Br)cc1[C@H]1[C@@H]2C=CCC[C@@]2(C)C(=O)N1Cc1ccccc1	·	10	6	32*	7	2
COc1ccc(C)cc1NC(=O)CSc1ccc(-c2ccco2)nn1	2	7	2	1	15	7
O=C1NC(=S)N/C1=C\C=C\c1ccccc1	3	33*	1	-1	13	3
Nc1ccc2ccc(O)cc2c1	·	13	7	·	·	6
Clc1ccc(-c2ccc(C=Nc3ccc(N4CCOCC4)cc3)o2)cc1	-1	32*	-4	-6	2	17
COc1cccc(CNCC(O)COc2ccc(C(=O)c3ccccc3)cc2)c1 (stereo unspecified)	4	2	2	0	52*	3
COc1ccc(CN2C(=NC(=O)COc3ccccc3)SC3CS(=O)(=O)CC32)cc1 (stereo unspecified)	0	9	-1	3	-9	12
N#C/C(=C\c1c(N2CCCCCC2)nc2ccccn2c1=O)C(=O)NC1CCS(=O)(=O)C1 (stereo unspecified)	3	11	2	-2	-10	-13
O=C(NC(=S)NNC(=O)c1cc2ccccc2cc1O)c1ccco1	1	20	-6	11	26	1
C=CCOc1ccc(/C(O)=C2\C(=O)C(=O)N(CCOC)C2c2cccnc2)cc1 (stereo unspecified)	1	34*	3	1	13	-12
O=C(Nc1ccc([N+](=O)[O-])cc1)N1CCCCC1	1	45*	2	-1	24	2
SMILES	3CLpro inhibitor	GDH-TPI inh	Mtb FBA inh	RecA splice inh	VHR inh abs	CCHF vOTU inh
CC(=O)NCc1ccc(OCCCN2CCC(C(O)(c3ccccc3)c3ccccc3)CC2)cc1	·	·	·	·	·	0
Cc1ccccc1OCC(=O)NCCC(=O)O	0	7	0	-1	15	-17
COC(=O)Cc1c(C)c2ccc(OC(=O)c3ccco3)cc2oc1=O	2	17	+	0	-7	-187
Cc1[nH]nc(SCC(=O)NC2CCCCC2)c1[N+](=O)[O-]	0	3	-1	-1	54*	12
C=CCn1c(=O)/c(=C/c2ccc(Cl)cc2)s/c1=C(\C#N)c1nnc2n1CCCCC2	·	33*	-2	·	·	-11
O=C1NN=C(c2ccccc2)C1Cc1ccccc1 (stereo unspecified)	·	7	-2	·	·	1
Cc1cc(=O)oc2ccc(OC(C)C(=O)O)cc12 (stereo unspecified)	-5	-1	15	0	-8	-10
O=C(CCc1ccccc1)NNC(=O)Nc1cccc(Cl)c1	2	9	5	2	27	17
CC(=O)/C=N/Nc1ccccc1	-3	36*	2	0	25	-10
COc1ccc2oc(-c3ccccc3)c(C(=O)O)c2c1	0	9	+	-6	2	-79
O=C1NC[C@H](CCCCN2CCN(CCC3CCCCC3)C(=O)C2=O)N(CCC2CCCCC2)C1=O	·	·	·	·	·	5
Cc1cn(CC(=O)NCc2nc3ccccc3[nH]2)c(=O)[nH]c1=O	·	·	·	·	·	6
COc1ccc(-c2cn3cccnc3n2)cc1NC(=O)C1CC1	2	8	11	-8	21	·
CN(C)c1ccc(C2N(c3ccc(Cl)cc3)C(=O)C3CCCN32)cc1 (stereo unspecified)	0	29	3	5	9	0
CCN(CC)c1ccc(C=Nc2cc(C)ccc2C)c(O)c1	2	38*	-2	-1	5	8
COc1ccc(-c2cc(C(=O)Oc3ccc([N+](=O)[O-])cc3)c3ccccc3n2)cc1	2	23	+	3	9	-122
Cc1ccc2c(c1)C1CN(C)CCC1N2S(=O)(=O)c1ccccc1F (stereo unspecified)	·	-1	0	·	·	-4
COc1ccc(C(=O)Nc2nnc(S(=O)(=O)N3CCCCCC3)s2)cc1OC	1	47*	4	0	2	0
CC(C)c1ccc(/C=C/C2=NNC(=O)CC2)cc1	-2	9	0	-1	26	4
CCc1ccc(OCCCC(=O)Nc2ccc(S(N)(=O)=O)cc2)cc1	0	-3	2	1	26	-6
O=C1CCCC2=C1C(c1ccc(Br)cc1)c1c([nH]c(=S)[nH]c1=O)N2 (stereo unspecified)	11	14	0	0	12	6
COc1ccc(C(=O)Nc2ccc(NC(=O)CSc3nnc(-c4ccncc4)n3C)cc2)cc1	-10	13	1	3	19	2
CN(C)c1ccc(C=O)c(Oc2ccccc2)c1	·	38*	-2	·	·	4
Cc1cc(C)c2c(n1)nn1c(NCCCN(C)C)cc(C)nc21	0	5	+	-163	48	-293
CC(=O)Nc1cnc(-c2cc(C)c(O)c(C)c2)cn1	·	32*	0	·	·	5
COc1cc(/C=N/n2nnnc2N)ccc1O	-5	44*	2	-4	30	-1
CCOc1ccccc1CNC(=O)CCC(=O)N1Cc2ccccc2Oc2ncccc21	0	4	-1	-1	22	-4
Cc1cc(/C=C(/C#N)c2cccc(F)c2)c(C)n1-c1cccnc1	4	38*	-2	3	21	-6
